Common to all, as to assay: NCI-60 one-dose screen, 48 h (100 = growth as untreated, 0 = no growth, -100 = all killed)
Common to all, as to conditions: 10 µM

Experiment [1] has as its system NCI-H23 lung.
The subject of experiment [2] is NCI-H226 lung.
Experiment [3] relates to HOP-62 NSCLC.
Experiment [4] deals with NCI-H460 lung.
For experiment [5], the system named is NCI-H522 lung.
Experiment [6] has as its system A549/ATCC NSCLC.
Experiment [7] concerns DU-145 prostate.
Experiment [8] deals with K-562 leukemia.
Experiment [9] has as its system MALME-3M melanoma.
The subject of experiment [10] is MDA-MB-231 breast.
Experiment [11] has as its system RXF 393 renal.
Experiment [12] relates to SF-268 CNS.
Experiment [13] has as its system SF-295 CNS.
Experiment [14] concerns SF-539 CNS.
Experiment [15] has as its system UACC-257 melanoma.
The test system of experiment [16] is M14 melanoma.
For experiment [17], the system named is HOP-92 NSCLC.
Experiment [18] deals with 786-0 renal.
Experiment [19] relates to COLO 205 colon.

About 83,000 compounds went through this panel and 20% of them were active in at least one assay; those are over-represented in the sample as a whole.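 Assay: single dose, 48 h. Readout: percent growth (0 = no net growth; negative = cell death). Active: <10.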 Unmarked numbers belong to inactive results. Calls of active or inactive are those of the source.

With `c1ccc(CSc2ncccc2-c2nnc(SCCN3CCOCC3)o2)cc1`, the growth in [1] is 104%; in experiment [2], 114%; in [3], 116%; in experiment [4], 122%; in experiment [5] it was 105%; in experiment [6], 112%. Also, the growth is 112% in [7]; 117% in [8]; 111% in experiment [9]; 114% in experiment [10]; 123% in [11]; 107% in experiment [12]. In addition, the growth in [13] is 106%; in experiment [14], 132%; in [15], 147%; in experiment [16], 108%.

On to `NC1=CC(=O)C(=O)c2cccnc21`, for which the growth was 18.7% in experiment [1]; 82.4% in experiment [2]; 80.2% in [3]; 149% in [17]; 59.8% in experiment [5]; 43.9% in experiment [6]. Further, the growth in experiment [18] is 99.7%; in [19], 98.7%; in [7] it was 28.3%; in [8] it was 88.4%; in [9], -0.873% (active); in [10], 83.9%. Further, the growth was 83.5% in experiment [11]; 90.4% in [12]; 77.3% in experiment [13]; 101% in experiment [14]; 64.4% in experiment [15]; 32.1% in [16].

`COc1ccc(C(=O)N2C=Cc3ccccc3C2C#N)cc1` (stereo not given): the growth was 95.3% in [1]; 87.7% in experiment [2]; 89.4% in [3]; 102% in [17]; 94.2% in experiment [5]; 101% in experiment [6]. The growth was 114% in experiment [18]; 105% in experiment [19]; 109% in experiment [7]; 67.4% in experiment [8]; 100% in experiment [9]; 86.9% in experiment [10]. Also, the growth in experiment [11] was 90%; in [12], 99.9%; in [13], 99.2%; in experiment [14] it was 96.8%; in experiment [15], 93.7%; in experiment [16] it was 116%.

With `CC(C)(C)OC(=O)CC(S(=O)(=O)c1ccccc1)S(=O)(=O)c1ccccc1`, the growth was 102% in experiment [1]; 94.5% in experiment [2]; 103% in [3]; 122% in experiment [17]; -36.4% (active) in [5]; 112% in [6]. Also, the growth is 105% in [18]; -98.1% (active) in experiment [19]; 94.2% in experiment [7]; 43.9% in experiment [8]; -41.1% (active) in experiment [9]; 103% in [10]. The growth in [11] was 69.4%; in experiment [12] it was 102%; in experiment [13], 110%; in experiment [14], 107%; in [15] it was 91.9%; in experiment [16], 116%.

As for `O=C(N/N=C/c1c(Cl)cccc1Cl)c1ccccc1Nc1cccc(C(F)(F)F)c1`, the growth in [1] is 102%; in experiment [2] it was 99.4%; in [3], 111%; in experiment [4], 88.6%; in experiment [5], 84.9%; in experiment [18], 102%. Besides, the growth is 126% in experiment [19]; 77.2% in experiment [8]; 83.2% in experiment [10]; 95.5% in [12]; 61.5% in [13]; 75% in [14]. The results for the growth in experiment [15] and in experiment [16] were 102% and 99.4%, respectively.

For `COC(=O)CC[C@@H](C)[C@H]1CC[C@H]2[C@@H]3CC[C@@H]4C[C@H](O)CC[C@]4(C)[C@H]3C[C@H](O)[C@]12C`, the growth was 116% in [1]; 102% in experiment [2]; 109% in experiment [3]; 110% in experiment [4]; 102% in experiment [6]; 107% in [18]. The growth was 101% in [19]; 118% in [7]; 76.4% in experiment [8]; 120% in experiment [10]; 110% in experiment [11]; 95.6% in experiment [12]. Also, the growth in [13] was 100%; in [14], 111%; in [15], 110%; in experiment [16] it was 102%.

`c1ccc(/C(=N\Nc2ccc3ccccc3n2)c2ccccn2)cc1`: the growth in [1] is 21.3%; in [2], 3.53% (active); in experiment [3], 5.49% (active); in experiment [4] it was 5.49% (active); in experiment [5], -2.13% (active); in experiment [18], -35.9% (active). The growth was 26.5% in experiment [19]; 8.58% (active) in experiment [8]; 29.8% in experiment [10]; 19.6% in experiment [12]; -15.8% (active) in [13]; -12.4% (active) in experiment [14]. In addition, the growth in experiment [15] is 16%; in [16] it was -41.8% (active).

For the compound `O=C(CSc1nnc(-c2cccnc2SCc2ccccc2)o1)Nc1nc(Cl)cc(Cl)n1`, the growth in experiment [1] is 102%; in experiment [2] it was 83.7%; in experiment [3], 90.6%; in experiment [4] it was 105%; in experiment [5], 83.1%; in [6], 104%. Moreover, the growth is 107% in experiment [7]; 92.8% in experiment [8]; 94% in experiment [9]; 92% in [10]; 105% in experiment [11]; 99.7% in experiment [12]. The growth in experiment [13] was 96.8%; in [14] it was 101%; in experiment [15], 113%; in experiment [16], 92%.

Values taken from PubChem BioAssay (NCI).
